# Data: PubChem BioAssay (NCATS)
# “And” between values parts separate entries of the source, which are not always exact repeats. Equal entries are not always repeated. Records with an inconclusive call do not appear. Where a call stands in place of a potency, no number is given. A number with no mark means an inactive call. The source made the active and inactive calls. Calls follow the shape of the dose curve; as a rule, active = well fitted cell-killing curve with a large enough effect; inconclusive = small, poorly fitted or top-dose-only effect; inactive = flat fitted curve, though single readings scatter.
# Assay: Cellular viability qHTS for adrenocortical cancer (ACC) cell line SW-13 (AID 1963989); also: nearly all actives have a fitted effect of over 65% in size;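 as to activity (max response): cells grown in serum-free medium with ITS supplement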
# Conditions: SW-13 ACC cells viability, CellTiter-Glo, 48 h; activity (max response): stronger effect = lower value
# Outline: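 Here, serum-free SW-13 cultures were dosed up to 46 uM. Following 48 h, ATP-dependent luminescence (CellTiter-Glo) reported viable cells, and logistic modeling produced IC50 values.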
# Potency is read from the fitted curve at half-maximal effect.
SMILES,activity (max response),Potency
C[C@]1(C(=O)N(CCCC(=O)O)Cc2cccc(Cl)c2)CCN1C(=O)c1csc2ccccc12,-17.4%,–
C#CCN(C)CCCOc1ccc(Cl)cc1Cl,-17.3%,–
CC1(N)CCN(c2cnc(-c3cccc(Cl)c3Cl)c(N)n2)CC1,-1.73%,–
CCN(CC)CCNC(=O)c1cc(Br)c(N)cc1OC,-8.12%,–
CCCCCCCCCCC[C@@H](C[C@@H]1OC(=O)[C@H]1CCCCCC)OC(=O)[C@H](CC(C)C)NC=O,4.97%,–
C=CC(=O)Nc1cccc(Nc2nc(Nc3ccc(Oc4ccnc(C(=O)NC)c4)cc3)ncc2F)c1,–,17.8 µM (active)
OC[C@H]1O[C@@H](Oc2cc(O)cc(/C=C/c3ccc(O)cc3)c2)[C@H](O)[C@@H](O)[C@@H]1O,7.59%,–
c1ccc(CNCCNCc2ccccc2)cc1,-0.207%,–
O=c1c(-c2ccc(O)cc2)coc2cc(O[C@@H]3O[C@H](CO)[C@@H](O)[C@H](O)[C@H]3O)ccc12,-7.43%,–
O=C(O)CCCCN(CCc1ccccc1OCc1ccc(CCc2ccccc2)cc1)Cc1ccc(C(=O)O)cc1,9.06%,–
Nc1ccc(N=Nc2ccccc2)c(N)n1,-2.95%,–
COc1ccc2[nH]c(S(=O)Cc3ncc(C)c(OC)c3C)nc2n1 (stereo unspecified),4.99% and -14.4%,–
O=C(CCCc1ccc2cccnc2n1)NCc1cc(-c2ccc(F)c(C(F)(F)F)c2)no1,1.37%,–
O=C(O)c1ccc(O)c2ncccc12,-6.62%,–
CCC(C(=O)OCCN1CCOC(c2ccccc2)C1C)c1ccccc1 (stereo unspecified),3.6%,–
CC(=O)[C@@]1(O)CC[C@H]2[C@@H]3C[C@H](C)C4=CC(=O)CC[C@]4(C)[C@H]3CC[C@@]21C,-1.82%,–

# Assay: Cellular viability qHTS for adrenocortical cancer (ACC) cell line NCI-H295R (AID 1963990); also: nearly all actives have a fitted effect of over 60% in size
# Conditions: CellTiter-Glo ATP luminescence, 48 h; series mostly up to 46.1 µM
# Outline: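 Viability of NCI-H295R after 48 h of treatment (final up to 46 uM) measured through cellular ATP luminescence.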
row,SMILES,Potency
1,C=CCOc1cc(Cl)ccc1C(=O)NCCN(CC)CC,inactive
2,COc1cc(-c2cn(C)c(=O)c3cnccc23)c(OC)cc1CN(C)C,inactive
3,C[C@]1(C(=O)N(CCCC(=O)O)Cc2cccc(Cl)c2)CCN1C(=O)c1csc2ccccc12,inactive
4,C#CCN(C)CCCOc1ccc(Cl)cc1Cl,18.4 µM (active)
5,COc1ccc(CCN(C)CCCN2CCc3cc(OC)c(OC)cc3CC2=O)cc1OC,inactive
6,CC1(N)CCN(c2cnc(-c3cccc(Cl)c3Cl)c(N)n2)CC1,inactive
7,CCN(CC)CCNC(=O)c1cc(Br)c(N)cc1OC,inactive
8,NC(N)=NC(=O)Cc1c(Cl)cccc1Cl,inactive
9,CCCCCCCCCCC[C@@H](C[C@@H]1OC(=O)[C@H]1CCCCCC)OC(=O)[C@H](CC(C)C)NC=O,inactive
10,COc1cc2c3c(n(CCCNCCO)c(=O)c2cc1OC)-c1cc2c(cc1C3=O)OCO2,2.82 µM (active)
11,Cc1cccc(CC(=O)N2CCc3c2ccc(-c2cn(C)c4ncnc(N)c24)c3F)n1,inactive
12,C/C(=C\C(=O)Nc1ccccc1C(=O)O)c1ccc2ccccc2c1,28.2 µM (active)
13,O=C1NC(=O)/C(=C/c2ccc(-c3ccc(F)cc3O)o2)S1,25.1 µM (active)
14,C#Cc1cccc(Nc2ncnc3cc4c(cc23)OCCOCCOCCO4)c1,11.2 µM (active)
15,C=CC(=O)Nc1cccc(Nc2nc(Nc3ccc(Oc4ccnc(C(=O)NC)c4)cc3)ncc2F)c1,17.8 µM (active)
16,Cc1ncc([N+](=O)[O-])n1CC(O)CCl (stereo unspecified),inactive
17,OC[C@H]1O[C@@H](Oc2cc(O)cc(/C=C/c3ccc(O)cc3)c2)[C@H](O)[C@@H](O)[C@@H]1O,inactive
18,Cc1ccc(C(C)C)cc2c(C)ccc1-2,inactive
19,N#C/C(=C1\SCC(c2ccccc2Cl)S1)n1ccnc1 (stereo unspecified),inactive
20,CCN1C(=O)c2ccccc2C1Nc1ccc(OCCN2CCCCC2)cc1 (stereo unspecified),inactive

row,SMILES,Potency
1,c1ccc(CNCCNCc2ccccc2)cc1,inactive
2,CC(=O)Oc1ccc(C2(c3ccc(OC(C)=O)cc3)C(=O)Nc3ccccc32)cc1,inactive
3,O=c1c(-c2ccc(O)cc2)coc2cc(O[C@@H]3O[C@H](CO)[C@@H](O)[C@H](O)[C@H]3O)ccc12,inactive
4,CS(=O)(=O)c1ccc(-c2cnc(NCc3ccco3)n3cnnc23)cc1,inactive
5,O=C(O)CCCCN(CCc1ccccc1OCc1ccc(CCc2ccccc2)cc1)Cc1ccc(C(=O)O)cc1,inactive
6,CC(C)(CO)n1cc(C(=O)c2cncc(NC(=O)Cc3ccc(Cl)cn3)c2)c2cnc(N)nc21,inactive
7,N#C[C@@H]1C[C@@H]2C[C@@H]2N1C(=O)[C@@H](N)C12CC3CC(CC(O)(C3)C1)C2,inactive
8,Cc1cccc(-c2[nH]ncc2-c2ccc(F)c(-c3cnn(CCO)c3)c2)n1,inactive
9,Nc1ccc(N=Nc2ccccc2)c(N)n1,inactive
10,CC(=O)Nc1cc(Oc2ccc3c(nc(Nc4ccc(F)cc4F)n3C)c2C)ccn1,2.24 µM (active)
11,CO/N=C(/C(=O)N[C@@H]1C(=O)N2C(C(=O)OCOC(=O)C(C)(C)C)=C(C)CS[C@H]12)c1csc(N)n1,inactive
12,COc1ccc(Cl)cc1-c1cc(=O)[nH]c(=S)n1CC(N)=O,inactive
13,COc1ccc2[nH]c(S(=O)Cc3ncc(C)c(OC)c3C)nc2n1 (stereo unspecified),inactive
14,COC(=O)[C@H]1[C@@H](O)[C@@]2(O)c3c(OC)cc(O[C@@H]4O[C@@H]([C@@H](O)CO)CO[C@H]4OC)cc3O[C@@]2(c2ccc(OC)cc2)[C@@H]1c1ccccc1,inactive
15,O=C(CCCc1ccc2cccnc2n1)NCc1cc(-c2ccc(F)c(C(F)(F)F)c2)no1,inactive
16,COc1cc(/C=C(\C#N)C(=O)Nc2nnc(C(F)(F)F)s2)ccc1OCc1ccc(C(F)(F)F)cc1C(F)(F)F,inactive
17,C[N+]12CCC(CC1)C(OC(=O)C(O)(c1ccccc1)c1ccccc1)C2 (stereo unspecified),inactive
18,O=C(O)c1ccc(O)c2ncccc12,inactive
19,CCC(C(=O)OCCN1CCOC(c2ccccc2)C1C)c1ccccc1 (stereo unspecified),inactive
20,CC(=O)[C@@]1(O)CC[C@H]2[C@@H]3C[C@H](C)C4=CC(=O)CC[C@]4(C)[C@H]3CC[C@@]21C,inactive
